Common to all, as to assay: DAPPL (digital affinity profiling via proximity ligation, sequencing); 10 mM Tris-HCl pH 7.5, 50 mM NaCl, 1 mM DTT, 4% glycerol, room temperature, 30 min; GST-TFs on glutathione beads, 16-mer random dsDNA library, 0.1% formaldehyde crosslink after washing; high values mean tight binding
What all share (settings): protein: recombinant; tags: N-terminal GST; dsDNA, one strand shown

Assay [1] has as its target T1, FLI1 (Homo sapiens, UniProt Q01543 1-452).
T1 sequence: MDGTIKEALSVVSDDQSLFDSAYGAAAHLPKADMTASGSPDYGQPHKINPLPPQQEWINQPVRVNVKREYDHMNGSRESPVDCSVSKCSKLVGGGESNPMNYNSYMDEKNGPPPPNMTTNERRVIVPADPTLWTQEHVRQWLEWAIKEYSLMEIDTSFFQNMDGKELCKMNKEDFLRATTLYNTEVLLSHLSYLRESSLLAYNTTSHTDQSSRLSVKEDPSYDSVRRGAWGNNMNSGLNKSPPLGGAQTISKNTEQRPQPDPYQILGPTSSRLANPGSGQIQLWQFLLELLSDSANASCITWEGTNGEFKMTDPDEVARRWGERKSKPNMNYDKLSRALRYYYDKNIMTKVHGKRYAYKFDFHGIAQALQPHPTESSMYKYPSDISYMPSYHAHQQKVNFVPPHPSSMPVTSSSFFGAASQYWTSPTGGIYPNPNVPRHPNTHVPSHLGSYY
The procedure, abridged:
(§1)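 A tag-only sample was pooled with DNA-barcoded human transcription factors that had been expressed in yeast as GST fusions and captured on glutathione beads. The pools were incubated for 30 min at room temperature with 200 nmole of a random double-stranded 16-mer DNA library in Tris/NaCl/DTT/glycerol buffer, then washed, crosslinked with 0.1% formaldehyde, proximity-ligated (BsaI/T4 ligase, 1 h, 37 °C), PCR-amplified and sequenced on an Illumina NextSeq500. Binding signal is each hexamer's read frequency for a factor divided by its frequency for the tag-only sample.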

In assay [2] the target is T2, GABPA (Homo sapiens, UniProt Q06546 1-454).
T2 sequence: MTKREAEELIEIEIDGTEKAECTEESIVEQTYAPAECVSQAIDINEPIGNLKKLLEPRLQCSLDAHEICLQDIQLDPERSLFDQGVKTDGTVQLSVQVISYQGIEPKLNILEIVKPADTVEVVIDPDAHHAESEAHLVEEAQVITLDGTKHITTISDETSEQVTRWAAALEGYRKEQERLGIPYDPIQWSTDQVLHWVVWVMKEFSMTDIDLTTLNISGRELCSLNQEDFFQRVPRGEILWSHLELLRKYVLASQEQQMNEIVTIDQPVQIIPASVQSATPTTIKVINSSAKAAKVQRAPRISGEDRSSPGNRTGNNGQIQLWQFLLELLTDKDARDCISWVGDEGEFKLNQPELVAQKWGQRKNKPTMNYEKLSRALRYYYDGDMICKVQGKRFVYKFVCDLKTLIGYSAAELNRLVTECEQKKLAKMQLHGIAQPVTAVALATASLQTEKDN
A digest of the protocol:
as §1

Assay [3] addresses T3, EHF (Homo sapiens, UniProt Q9NZC4 1-300).
T3 sequence: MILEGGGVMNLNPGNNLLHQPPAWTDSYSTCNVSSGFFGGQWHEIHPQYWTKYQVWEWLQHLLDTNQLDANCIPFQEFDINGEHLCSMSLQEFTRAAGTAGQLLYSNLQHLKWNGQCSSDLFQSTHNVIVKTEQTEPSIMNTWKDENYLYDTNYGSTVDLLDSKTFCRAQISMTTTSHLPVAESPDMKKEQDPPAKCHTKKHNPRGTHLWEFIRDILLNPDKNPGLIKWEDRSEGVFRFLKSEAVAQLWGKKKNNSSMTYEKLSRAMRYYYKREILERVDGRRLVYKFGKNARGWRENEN
A digest of the protocol: as §1

Assay [4] has as its target ETV5 (Homo sapiens, UniProt P41161 1-510). A digest of the protocol:
as §1

In assay [5] the target is T4, SPIC (Homo sapiens, UniProt Q8N5J4 1-248).
T4 sequence: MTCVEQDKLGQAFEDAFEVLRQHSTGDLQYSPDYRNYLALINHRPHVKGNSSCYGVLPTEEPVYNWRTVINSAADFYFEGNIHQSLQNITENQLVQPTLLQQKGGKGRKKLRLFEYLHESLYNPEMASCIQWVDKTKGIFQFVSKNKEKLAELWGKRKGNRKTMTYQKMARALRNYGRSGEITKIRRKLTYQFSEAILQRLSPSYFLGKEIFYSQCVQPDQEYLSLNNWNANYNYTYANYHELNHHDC
The procedure, abridged:
as §1

Assay [6] concerns the target T5, ERF (Homo sapiens, UniProt P50548 1-548).
T5 sequence: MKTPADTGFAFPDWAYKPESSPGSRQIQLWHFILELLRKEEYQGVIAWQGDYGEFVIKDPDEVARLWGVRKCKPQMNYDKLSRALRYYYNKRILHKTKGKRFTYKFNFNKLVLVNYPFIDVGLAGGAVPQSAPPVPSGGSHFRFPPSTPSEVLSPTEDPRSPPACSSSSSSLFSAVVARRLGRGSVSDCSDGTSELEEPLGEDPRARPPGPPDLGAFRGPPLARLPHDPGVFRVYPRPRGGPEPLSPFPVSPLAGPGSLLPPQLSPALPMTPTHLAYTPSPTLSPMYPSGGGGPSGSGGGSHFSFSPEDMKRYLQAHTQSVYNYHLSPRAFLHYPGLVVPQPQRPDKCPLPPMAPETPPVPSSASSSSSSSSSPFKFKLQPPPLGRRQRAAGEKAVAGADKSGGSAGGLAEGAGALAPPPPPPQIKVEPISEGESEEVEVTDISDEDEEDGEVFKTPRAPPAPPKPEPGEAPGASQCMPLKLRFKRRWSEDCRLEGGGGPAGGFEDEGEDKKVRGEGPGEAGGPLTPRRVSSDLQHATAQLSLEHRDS
A digest of the protocol:
as §1

Assay [7] concerns the target T6, ERG (Homo sapiens, UniProt P11308 1-479).
T6 sequence: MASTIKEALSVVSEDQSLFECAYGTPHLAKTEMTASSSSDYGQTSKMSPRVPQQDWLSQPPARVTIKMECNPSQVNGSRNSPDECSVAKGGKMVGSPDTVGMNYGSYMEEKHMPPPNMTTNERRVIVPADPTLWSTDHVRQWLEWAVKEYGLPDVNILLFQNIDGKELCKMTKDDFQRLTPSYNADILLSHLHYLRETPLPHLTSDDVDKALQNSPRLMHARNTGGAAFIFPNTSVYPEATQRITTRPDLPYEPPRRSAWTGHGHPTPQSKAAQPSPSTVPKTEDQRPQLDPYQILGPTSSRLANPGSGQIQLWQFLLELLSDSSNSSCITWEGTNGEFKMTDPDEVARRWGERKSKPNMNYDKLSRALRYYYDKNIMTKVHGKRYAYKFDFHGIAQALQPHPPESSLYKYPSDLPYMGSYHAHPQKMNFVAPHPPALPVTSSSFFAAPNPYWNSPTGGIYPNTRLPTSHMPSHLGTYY
A digest of the protocol: as §1

Assay [8] deals with ELF1 (Homo sapiens, UniProt P32519 1-619). The procedure, abridged: as §1
Assay [9] addresses SPI1 (Homo sapiens, UniProt P17947 1-270). The procedure, abridged:
as §1

Assay [10] concerns the target SPIB (Homo sapiens, UniProt Q01892 1-262). The procedure, abridged:
as §1

In assay [11] the target is T7, FEV (Homo sapiens, UniProt Q99581 1-238).
T7 sequence: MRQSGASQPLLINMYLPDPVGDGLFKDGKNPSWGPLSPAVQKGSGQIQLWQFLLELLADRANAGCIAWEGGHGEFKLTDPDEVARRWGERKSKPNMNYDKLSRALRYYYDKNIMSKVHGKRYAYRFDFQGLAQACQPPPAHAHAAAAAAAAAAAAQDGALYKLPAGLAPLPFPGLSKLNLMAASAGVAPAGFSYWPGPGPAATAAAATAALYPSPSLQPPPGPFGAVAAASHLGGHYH
A digest of the protocol:
as §1

In assay [12] the target is ELF4 (Homo sapiens, UniProt Q99607 1-663). The procedure, abridged:
as §1

Assay [13] concerns the target ETV1 (Homo sapiens, UniProt P50549 1-477). The procedure, abridged:
as §1

In assay [14] the target is T8, ETV3L (Homo sapiens, UniProt Q6ZN32 1-361).
T8 sequence: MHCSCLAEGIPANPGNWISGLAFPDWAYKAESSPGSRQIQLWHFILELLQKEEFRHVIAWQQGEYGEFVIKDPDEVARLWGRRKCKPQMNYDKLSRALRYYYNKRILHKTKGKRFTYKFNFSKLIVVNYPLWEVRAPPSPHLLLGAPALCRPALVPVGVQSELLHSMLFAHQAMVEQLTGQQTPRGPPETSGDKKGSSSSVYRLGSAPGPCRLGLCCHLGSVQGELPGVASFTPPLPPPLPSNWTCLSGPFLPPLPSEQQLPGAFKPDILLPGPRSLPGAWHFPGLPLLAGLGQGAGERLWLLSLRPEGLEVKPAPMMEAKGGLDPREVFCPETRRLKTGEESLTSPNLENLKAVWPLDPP
A digest of the protocol: as §1

In assay [15] the target is T9, ETS2 (Homo sapiens, UniProt P15036 1-469).
T9 sequence: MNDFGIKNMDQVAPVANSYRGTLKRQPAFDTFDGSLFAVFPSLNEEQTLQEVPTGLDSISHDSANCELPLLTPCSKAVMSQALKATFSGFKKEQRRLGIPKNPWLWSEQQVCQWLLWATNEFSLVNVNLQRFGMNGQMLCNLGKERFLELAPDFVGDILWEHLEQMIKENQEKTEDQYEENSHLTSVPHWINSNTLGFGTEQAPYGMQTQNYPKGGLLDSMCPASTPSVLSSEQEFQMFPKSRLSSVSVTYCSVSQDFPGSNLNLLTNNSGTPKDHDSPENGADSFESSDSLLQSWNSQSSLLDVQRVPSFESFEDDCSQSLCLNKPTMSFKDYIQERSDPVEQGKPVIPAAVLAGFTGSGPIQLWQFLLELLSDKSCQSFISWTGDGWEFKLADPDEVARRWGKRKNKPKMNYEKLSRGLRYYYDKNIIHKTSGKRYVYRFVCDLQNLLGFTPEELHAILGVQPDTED
The procedure, abridged:
as §1

The target of assay [16] is T10, ELF5 (Homo sapiens, UniProt Q9UKW6-2 1-255).
T10 sequence: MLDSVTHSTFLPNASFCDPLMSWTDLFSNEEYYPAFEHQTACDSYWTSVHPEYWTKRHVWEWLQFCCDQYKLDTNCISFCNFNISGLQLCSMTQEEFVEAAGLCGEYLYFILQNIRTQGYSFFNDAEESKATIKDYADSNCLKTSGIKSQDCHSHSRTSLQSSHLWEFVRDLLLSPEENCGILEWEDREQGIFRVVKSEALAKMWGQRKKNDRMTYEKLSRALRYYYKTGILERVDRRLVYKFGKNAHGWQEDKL
A digest of the protocol:
as §1

Assay [17] addresses T11, ETV3 (Homo sapiens, UniProt P41162-2 1-143).
T11 sequence: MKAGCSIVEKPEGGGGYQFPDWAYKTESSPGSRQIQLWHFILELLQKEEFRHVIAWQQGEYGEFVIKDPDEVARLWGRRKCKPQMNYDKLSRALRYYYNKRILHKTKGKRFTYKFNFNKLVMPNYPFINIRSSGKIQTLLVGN
The procedure, abridged:
as §1

Assay [18] addresses ETV6 (Homo sapiens, UniProt P41212 1-452). The procedure, abridged: as §1

Chain of ETV5 (P41161 whole entry): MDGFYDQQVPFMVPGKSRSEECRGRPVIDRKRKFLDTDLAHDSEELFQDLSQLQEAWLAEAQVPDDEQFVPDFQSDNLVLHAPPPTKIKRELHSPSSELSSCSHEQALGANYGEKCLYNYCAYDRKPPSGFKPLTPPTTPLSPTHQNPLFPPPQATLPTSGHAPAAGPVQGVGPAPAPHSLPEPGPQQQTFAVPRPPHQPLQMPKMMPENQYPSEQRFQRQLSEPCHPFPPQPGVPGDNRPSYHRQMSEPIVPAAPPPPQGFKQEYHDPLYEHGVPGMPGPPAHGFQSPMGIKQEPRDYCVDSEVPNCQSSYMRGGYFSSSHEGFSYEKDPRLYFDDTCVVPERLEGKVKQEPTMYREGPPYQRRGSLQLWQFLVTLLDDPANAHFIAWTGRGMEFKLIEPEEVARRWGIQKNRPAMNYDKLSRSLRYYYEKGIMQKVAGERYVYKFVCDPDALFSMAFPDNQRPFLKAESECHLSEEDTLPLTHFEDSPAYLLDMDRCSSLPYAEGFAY
Chain of ELF1 (P32519 whole entry): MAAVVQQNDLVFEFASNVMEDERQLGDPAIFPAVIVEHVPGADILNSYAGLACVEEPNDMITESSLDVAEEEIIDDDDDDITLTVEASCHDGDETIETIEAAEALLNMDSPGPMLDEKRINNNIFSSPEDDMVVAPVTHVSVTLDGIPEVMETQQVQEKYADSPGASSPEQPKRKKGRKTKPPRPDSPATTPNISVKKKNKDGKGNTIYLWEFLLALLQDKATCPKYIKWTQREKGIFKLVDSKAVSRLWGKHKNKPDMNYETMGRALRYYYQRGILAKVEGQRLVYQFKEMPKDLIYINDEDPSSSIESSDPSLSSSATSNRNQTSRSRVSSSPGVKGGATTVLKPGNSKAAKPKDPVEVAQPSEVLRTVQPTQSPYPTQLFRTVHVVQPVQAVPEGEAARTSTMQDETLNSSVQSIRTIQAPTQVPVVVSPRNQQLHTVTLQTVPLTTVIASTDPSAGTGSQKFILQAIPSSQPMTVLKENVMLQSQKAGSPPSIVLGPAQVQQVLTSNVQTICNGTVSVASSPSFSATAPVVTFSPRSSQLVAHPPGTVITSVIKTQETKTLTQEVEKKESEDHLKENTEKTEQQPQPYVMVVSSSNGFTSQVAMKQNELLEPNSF
Chain of ETV6 (P41212 whole entry): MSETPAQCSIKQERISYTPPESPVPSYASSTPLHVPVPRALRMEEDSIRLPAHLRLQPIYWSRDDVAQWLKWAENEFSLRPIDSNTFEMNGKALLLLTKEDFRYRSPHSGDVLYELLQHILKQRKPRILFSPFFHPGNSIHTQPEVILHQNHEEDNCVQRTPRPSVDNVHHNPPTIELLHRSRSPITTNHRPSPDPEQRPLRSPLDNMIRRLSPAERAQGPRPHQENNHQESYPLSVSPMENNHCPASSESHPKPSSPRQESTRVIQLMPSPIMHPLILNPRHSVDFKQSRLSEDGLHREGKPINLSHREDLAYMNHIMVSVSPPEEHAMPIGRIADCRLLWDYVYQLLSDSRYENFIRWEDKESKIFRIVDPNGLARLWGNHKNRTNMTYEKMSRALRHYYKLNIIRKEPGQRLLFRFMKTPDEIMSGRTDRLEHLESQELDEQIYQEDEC
Chain of ETV1 (P50549 whole entry): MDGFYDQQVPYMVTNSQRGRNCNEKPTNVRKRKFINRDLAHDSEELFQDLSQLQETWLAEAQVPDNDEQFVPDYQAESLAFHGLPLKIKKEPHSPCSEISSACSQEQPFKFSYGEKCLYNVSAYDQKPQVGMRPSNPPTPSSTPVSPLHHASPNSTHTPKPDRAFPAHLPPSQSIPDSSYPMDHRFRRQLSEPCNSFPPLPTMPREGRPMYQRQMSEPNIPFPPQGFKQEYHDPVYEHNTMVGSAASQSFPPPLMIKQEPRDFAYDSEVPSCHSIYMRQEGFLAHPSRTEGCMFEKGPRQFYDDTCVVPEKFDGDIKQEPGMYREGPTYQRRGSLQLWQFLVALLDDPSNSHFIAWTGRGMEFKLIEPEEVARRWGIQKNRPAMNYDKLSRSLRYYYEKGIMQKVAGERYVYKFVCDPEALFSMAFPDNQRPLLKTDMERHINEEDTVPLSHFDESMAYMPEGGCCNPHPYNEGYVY
Chain of SPIB (Q01892 whole entry): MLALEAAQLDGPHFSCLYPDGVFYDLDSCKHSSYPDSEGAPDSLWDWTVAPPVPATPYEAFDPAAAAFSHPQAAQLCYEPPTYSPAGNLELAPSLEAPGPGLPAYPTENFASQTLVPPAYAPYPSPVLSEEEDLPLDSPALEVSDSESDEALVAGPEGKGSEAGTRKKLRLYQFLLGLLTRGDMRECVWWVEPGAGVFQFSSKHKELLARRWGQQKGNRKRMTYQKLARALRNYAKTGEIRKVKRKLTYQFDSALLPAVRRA
Chain of ELF4 (Q99607 whole entry): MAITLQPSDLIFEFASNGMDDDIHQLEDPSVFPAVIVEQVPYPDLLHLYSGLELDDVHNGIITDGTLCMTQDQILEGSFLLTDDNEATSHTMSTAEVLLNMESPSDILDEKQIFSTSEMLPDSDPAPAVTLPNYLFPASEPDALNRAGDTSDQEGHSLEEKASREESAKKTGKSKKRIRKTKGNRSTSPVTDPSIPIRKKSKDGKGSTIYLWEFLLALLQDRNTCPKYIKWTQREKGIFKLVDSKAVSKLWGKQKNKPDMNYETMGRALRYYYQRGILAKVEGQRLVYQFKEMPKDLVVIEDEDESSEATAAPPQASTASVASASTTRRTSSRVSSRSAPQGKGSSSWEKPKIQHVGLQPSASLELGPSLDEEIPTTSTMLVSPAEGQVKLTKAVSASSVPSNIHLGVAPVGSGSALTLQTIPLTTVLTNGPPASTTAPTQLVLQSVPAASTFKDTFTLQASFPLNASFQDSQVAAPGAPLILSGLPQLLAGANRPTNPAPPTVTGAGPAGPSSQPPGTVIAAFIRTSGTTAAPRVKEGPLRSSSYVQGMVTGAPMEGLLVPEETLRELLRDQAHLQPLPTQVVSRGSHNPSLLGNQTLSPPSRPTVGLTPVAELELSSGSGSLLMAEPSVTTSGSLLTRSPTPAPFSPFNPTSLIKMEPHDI

With TGGGTA, the binding signal is 1.04 fold enrichment (6-mer frequency, TF over GST control) in [1]; 1.05 fold enrichment (6-mer frequency, TF over GST control) in assay [2]; 1.01 fold enrichment (6-mer frequency, TF over GST control) in assay [3]; 1.02 fold enrichment (6-mer frequency, TF over GST control) in assay [4]; 1.03 fold enrichment (6-mer frequency, TF over GST control) in assay [5]; 1.14 fold enrichment (6-mer frequency, TF over GST control) in assay [6].
GCTTGT: the binding signal in assay [1] was 1.22 fold enrichment (6-mer frequency, TF over GST control); in [2] it was 1.08 fold enrichment (6-mer frequency, TF over GST control); in [7] it was 1.05 fold enrichment (6-mer frequency, TF over GST control); in assay [8], 1.11 fold enrichment (6-mer frequency, TF over GST control); in assay [3], 1.13 fold enrichment (6-mer frequency, TF over GST control); in [9], 1.15 fold enrichment (6-mer frequency, TF over GST control). In addition, the binding signal in assay [10] was 1.13 fold enrichment (6-mer frequency, TF over GST control); in assay [11], 1.02 fold enrichment (6-mer frequency, TF over GST control); in [4], 1.2 fold enrichment (6-mer frequency, TF over GST control); in [5], 1.26 fold enrichment (6-mer frequency, TF over GST control); in [12] it was 1.07 fold enrichment (6-mer frequency, TF over GST control); in assay [13], 1.13 fold enrichment (6-mer frequency, TF over GST control). The binding signal in assay [6] is 1.18 fold enrichment (6-mer frequency, TF over GST control); in [14], 1.02 fold enrichment (6-mer frequency, TF over GST control); in assay [15], 1.07 fold enrichment (6-mer frequency, TF over GST control); in assay [16], 1.05 fold enrichment (6-mer frequency, TF over GST control); in assay [17] it was 1.11 fold enrichment (6-mer frequency, TF over GST control); in assay [18] it was 1.02 fold enrichment (6-mer frequency, TF over GST control).

The values above are taken from PMC7862700, “An all-to-all approach to the identification of sequence-specific readers for epigenetic DNA modifications on cytosine”.
